The assay has as its target Genome polyprotein (Dengue virus type 2 (strain 16681-PDK53)) (UniProt P29991). As to the kind of experiment: Dengue-2 NS5 methyltransferase inhibitors, primary screen, biochemical, confirmation dose response (AID 588689). The conditions noted are these: Dengue-2 NS5 methyltransferase capping enzyme assay, at 25 µM, stronger effect = higher value.
[1] abbreviates: measured here: pilot screen replicate inhibition.

Hit rate of the full screen: of about 340,000 compounds, about 1,000 (0.29%) were called active. Rule as the data show it: inconclusive = inhibition above about 29% without an active follow-up result; inactive = below that. Only a sample is shown. Measured potencies and affinities stand elsewhere.

As for `O=C(CN1C(=O)/C(=C/c2ccco2)SC1=S)Nc1ccc(C(=O)O)c(O)c1`, the inhibition is 36.5% (inactive).

As to `O=C(CCN1C(=O)/C(=C/c2ccco2)SC1=S)Nc1ccc(C(=O)O)c(O)c1`, the inhibition is 48.7% (inactive).

In the case of `O=C(CCCN1C(=O)/C(=C\c2ccccc2)SC1=S)Nc1ccc(O)cc1C(=O)O`, the inhibition was 20.6% (inactive).

For the compound `O=C(CN1C(=O)S/C(=C\c2cccs2)C1=O)Nc1ccc(O)cc1C(=O)O`, the inhibition is 14.3% (inactive).

Regarding `O=C(CCCN1C(=O)/C(=C\c2cccs2)SC1=S)Nc1ccc(O)cc1C(=O)O`, the inhibition was -9.83% (inactive).

`Cc1ccc(/C=C2\SC(=S)N(CCC(=O)NNC(=O)c3ccc(O)cc3)C2=O)cc1`: the inhibition was -0.88% (inactive).

Turning to `O=C(CN1C(=O)S/C(=C\c2cccs2)C1=O)Nc1ccc(O)c(C(=O)O)c1`, the inhibition was 8.14% (inactive).

Turning to `O=C(CN1C(=O)S/C(=C\c2cccs2)C1=O)Nc1ccc(C(=O)O)c(O)c1`, the inhibition was 15% (inactive).

On to `CC(C)(CNC(=O)c1ccccc1F)CNC(=O)c1ccccc1F`, for which the inhibition was 3.07% (inactive).

As for `CC(C)OC(=O)N(C)C[C@H]1OCc2cnnn2CCCC(=O)N([C@H](C)CO)C[C@H]1C`, the inhibition was -3.41% (inactive).

Regarding `COc1ccc(C2=NS(=O)(=O)N(C)C(C(=O)NC3CCCCC3)=C2)cc1OC`, the inhibition was -5.5% (inactive).

On to `O=S(=O)(CCc1nc2ccccc2o1)c1ccc2ccccc2c1`, for which the inhibition was -2.77% (inactive).

In the case of `CC(Sc1nnc(COc2ccc(Cl)cc2)n1Cc1ccccc1)C(=O)O` (stereo unspecified), the inhibition was 0.73% (inactive).

`CCN(CC)C(=O)C1=C(C)N(CCC2=CCCCC2)C(=O)C(CC(=O)NCC2CCCCC2)C1` (stereo unspecified): the inhibition was -0.57% (inactive).

Regarding `O=[N+]([O-])c1cc(C(F)(F)F)cc([N+](=O)[O-])c1NN=C1CCCCC1`, the inhibition is -139% (inactive).

For `CC1(C)CC(=O)C=C(NCc2ccc(C(=O)O)cc2)C1`, the inhibition was -7.73% (inactive).

Consider `COc1ccc(CN2C(=O)C(C)Nc3ncnc(N4CCOCC4)c32)cc1` (stereo unspecified), for which the inhibition was -5.79% (inactive).

For the compound `COc1ccc(S(=O)(=O)N(CCCN2CCOCC2)Cc2cccc3ccccc23)cc1`, the inhibition was 1.67% (inactive).

For `CCN(CC)c1ccc(C(=C2C=CC(=[N+](CC)CC)C=C2)c2ccc(S(=O)(=O)O)cc2S(=O)(=O)[O-])cc1`, the inhibition is 1.48% (inactive).

In the case of `CCN(CC)c1ccc(C(=C2C=CC(=[N+](CC)CC)C=C2)c2ccc(N(CC)CC)cc2)cc1`, the inhibition is 17% (inactive).

`Cc1ccc2[nH]cc(CCNC(=O)c3ccc4c(c3)OCO4)c2c1`: the inhibition is 1.31% (inactive). Moreover, under setting [1], the inhibition is -1.82%.

On to `O=S(=O)(NCc1nnc2ccccn12)c1ccc(F)cc1`, for which the inhibition was -3.63% (inactive).

Regarding `Cc1sc(N2C(=O)C3C4C=CC(C4)C3C2=O)c(C#N)c1C` (stereo unspecified), the inhibition was -2.18% (inactive).

Regarding `CC(C)[C@H](NC(=O)c1c(F)cccc1F)C(=O)OCC(=O)NNC(=O)c1ccccc1`, the inhibition was -2.88% (inactive).

As for `CN(C)c1ccc2c(O)cc(=O)n(C)c2c1`, the inhibition was 23.3% (inactive).

For `CN(C)c1ccc(Cc2ccc(N(C)C)cc2)cc1`, the inhibition was 4.45% (inactive).

Regarding `COc1cc(NC(=O)c2cccs2)c(OC)cc1NC(=O)c1cccs1`, the inhibition was -7.78% (inactive).

Regarding `CCC(C)N(C(=O)CSc1nc(C)nc2ccccc12)C1CCS(=O)(=O)C1` (stereo unspecified), the inhibition was -9.59% (inactive).

In the case of `O=C(c1ccccc1)N1CCN(c2ccc(N3CCOCC3)nn2)CC1`, the inhibition was 0.74% (inactive).

As for `C[C@H](CO)N1C[C@H](C)[C@H](CN(C)C(=O)Nc2ccccc2)OCc2cnnn2CCCC1=O`, the inhibition is 1.65% (inactive).

For the compound `O=C1C=C(Nc2ccccc2O)c2ccccc2C1=O`, the inhibition was 19% (inactive).

`O=C1C=C(Nc2cccnc2)c2ccccc2C1=O`: the inhibition is 33.2% (inactive).

For the compound `CSc1nnc(C)c(=O)n1COC(=O)COc1ccc2ccccc2c1`, the inhibition is 3.64% (inactive).

For `COc1ccc(-c2c(C#Cc3ccc(N(C)C)cc3)c3ccccc3n2C)cc1`, the inhibition is 6.35% (inactive).

For `Cc1cc(-c2ccc([N+](=O)[O-])cc2)nc2ccccc12`, the inhibition is 0% (inactive).

For `Cc1nc2c(-c3ccccc3)c(C)nn2c(N)c1-c1ccccc1`, the inhibition is -5.49% (inactive).

As for `C[C@@]12C(=O)Nc3cc(F)c(F)cc3C(=O)N1[C@H]1c3cc(Cl)ccc3OC[C@@H]1[C@@H]2c1ccccc1`, the inhibition is 2.81% (inactive).

In the case of `Cc1cc(C)c2[nH]c(=O)c(C(c3nnnn3Cc3ccc4c(c3)OCO4)N3CCCCC3)cc2c1` (stereo unspecified), the inhibition is 9.03% (inactive).

Regarding `Cc1cc(C)c(NC(=O)CN2C(=O)NC3(CCCCC3)C2=O)c(C)c1`, the inhibition is -3.21% (inactive).

In the case of `Cc1cccc(NC(=O)CN(C)S(=O)(=O)c2ccc(-c3ccc(=O)[nH]n3)s2)c1C`, the inhibition was -3.18% (inactive).

Regarding `CC(=O)CC(=O)NC1CCc2ccccc21` (stereo unspecified), the inhibition is -2.7% (inactive).

For `CCOc1ccc(C(=O)c2ccccc2C(=O)O)cc1OCC`, the inhibition is -7.73% (inactive).

As for `CC1=CC(=O)C(C(C)C)=C/C1=N/OS(=O)(=O)c1ccccc1`, the inhibition is -4.66% (inactive).

Take `CC1(C)SC(=S)N(/N=C/c2ccccc2)C1N(O)C(=O)Nc1ccc([N+](=O)[O-])cc1` (stereo unspecified): the inhibition was -1.56% (inactive).

Regarding `CC(=O)N(C1=C(N2CCOCC2)C(=O)c2ccccc2C1=O)c1ccc(C(=O)O)cc1`, the inhibition is 24.1% (inactive).

For the compound `COc1ccccc1N(C(C)=O)c1nc(C)cc(C)c1C#N`, the inhibition was -9.48% (inactive).

Regarding `CC(=O)N(C1=C(N)C(=O)c2ccccc2C1=O)c1ccccc1`, the inhibition was -4.08% (inactive).

Consider `CC(=O)N(C1=C(O)c2ccccc2C(=O)C1=O)C1CCCCC1`, for which the inhibition was 4.86% (inactive).

For `CC(=O)N(c1ccccc1)C1CCCC1`, the inhibition is -5.78% (inactive).

Consider `COc1ccccc1N(/N=C1\Sc2ccccc2C1=O)C(C)=O`, for which the inhibition is 0.77% (inactive).

Consider `CC(C)CCCN1C(Nc2ccccc2)=NC[C@@H]1C`, for which the inhibition was -8.02% (inactive).

Take `O=C(COC(=O)/C=C/c1ccc(C(F)(F)F)cc1)NCc1ccco1`: the inhibition is 1.3% (inactive).

`COc1ccccc1NC(=O)CN1C(=O)COc2ccc(S(=O)(=O)N3CCCCCC3)cc21`: the inhibition was -3.55% (inactive).

Regarding `COc1cccc(C(=O)Nn2c(-c3cccs3)nc3ccccc3c2=O)c1OC`, the inhibition is -3.56% (inactive).

As for `O=C(NCc1ccccn1)c1ccc(Cn2cc(C(F)(F)F)ccc2=O)cc1`, the inhibition is -5.74% (inactive).

Take `Cn1c(=O)c2c(ncn2CC(=O)N2CCc3ccccc3C2)n(C)c1=O`: the inhibition was -0.55% (inactive).

Consider `CCc1ccc([C@@H]2CC=C(C(=O)O)[C@H](c3ccc(F)cc3)N2S(=O)(=O)c2ccc(C)cc2)cc1`, for which the inhibition was 15.9% (inactive).

As to `Cc1ccc([C@H]2C(C(=O)O)=CC[C@@H](c3ccc(Cl)cc3)N2S(=O)(=O)c2ccc(C)cc2)cc1`, the inhibition is 23.2% (inactive). Under setting [1], the inhibition was 7.95%.

`CCCC[C@@H]1C=C(C(=O)O)[C@H](c2ccc(Cl)cc2)N1S(=O)(=O)c1ccc(C)cc1`: the inhibition is 9.27% (inactive). In addition, the inhibition under setting [1] stood at 1.23%.

For the compound `Cc1ccc(S(=O)(=O)N2[C@@H](c3ccccc3)C(C(=O)O)=CC[C@H]2c2ccc(Cl)cc2)cc1`, the inhibition is 13.2% (inactive).

For `CCc1ccc([C@@H]2CC=C(C(=O)O)[C@H](c3ccccc3)N2S(=O)(=O)c2ccc(C)cc2)cc1`, the inhibition was 15.1% (inactive).

For the compound `CCCCC[C@@H]1C=C(C(=O)O)[C@H](c2ccc(C)cc2)N1S(=O)(=O)c1ccc(C)cc1`, the inhibition was 10.4% (inactive).

Consider `Cn1ncc([N+](=O)[O-])c1C(=O)Nc1cccc2ccccc12`, for which the inhibition was -4.99% (inactive).

On to `CC(C)CN(C(=O)COC(=O)CCCc1c[nH]c2ccccc12)c1c(N)n(Cc2ccccc2)c(=O)[nH]c1=O`, for which the inhibition is 1.62% (inactive).

Take `Clc1ccc(OCCn2cnc(Cl)c2Cl)cc1`: the inhibition was 2.87% (inactive).

With `Cc1cccn2cc(CCNC(=O)c3ccc(Br)o3)nc12`, the inhibition is 3.48% (inactive).

Regarding `O=C1COCCOCCOCCOCC(=O)NCCN1`, the inhibition was -2.15% (inactive).

As for `CCOC(=O)C1=CN(Cc2ccco2)S(=O)(=O)N(C)C1c1ccc(C(F)(F)F)cc1` (stereo unspecified), the inhibition was -11.6% (inactive). The inhibition under setting [1] was -0.605%.

In the case of `O=C(CSc1nnc(Cc2ccccc2)o1)NCCN1C(=O)CSC1=O`, the inhibition was -7.38% (inactive).

On to `CCCCc1ccc(/C=C(\C#N)C(N)=S)s1`, for which the inhibition is 0% (inactive).

On to `CCc1ccc(/C=C(/C#N)C(N)=S)s1`, for which the inhibition is 0% (inactive).

Turning to `Cc1ccc(N2C(=O)CC(Nc3ccc(Cl)c(S(=O)(=O)N(C)C)c3)C2=O)c(C)c1` (stereo unspecified), the inhibition was -11.6% (inactive).

`Cc1ccc(S(=O)(=O)NCCOCCNS(=O)(=O)c2ccc(C)cc2)cc1`: the inhibition is -4.78% (inactive).

Consider `CC(/C=C1\SC(=S)N(CCC(=O)Nc2ccc(O)cc2)C1=O)=C\c1ccccc1`, for which the inhibition was 1.3% (inactive).

For `CCC(C(=O)O)N1C(=O)/C(=C/c2cccn2C)SC1=S` (stereo unspecified), the inhibition was -25.5% (inactive).

On to `CC(C)C(C(=O)O)N1C(=O)/C(=C/c2cccn2C)SC1=S` (stereo unspecified), for which the inhibition is -19.5% (inactive).

For `CC(/C=C1\SC(=S)N(NC(=O)c2ccncc2)C1=O)=C\c1ccccc1`, the inhibition was 21.6% (inactive).

Turning to `CC(/C=C1\SC(=S)N(CC(=O)N2CCN(c3ccccc3)CC2)C1=O)=C\c1ccccc1`, the inhibition was -0.73% (inactive).

Regarding `CC(/C=C1\SC(=S)N(CC(=O)O)C1=O)=C\c1ccccc1`, the inhibition is 26% (inactive).

`CC(C)C(C(=O)O)N1C(=O)/C(=C/C=C/c2ccco2)SC1=S` (stereo unspecified): the inhibition was 42.9% (inactive).

As to `CCOC(=O)c1c(C)[nH]c(C(=O)OCC(=O)NC2(C#N)CCCCC2)c1C`, the inhibition is -11.6% (inactive).

For `O=c1n(Cc2ccccc2F)c2ccccc2n1Cc1ccccc1F`, the inhibition is -3.2% (inactive).

Regarding `FC(F)(F)c1ccccc1/C=N/n1c(C2CCCCC2)n[nH]c1=S`, the inhibition was 10.6% (inactive).

With `COc1ccc(N=C2SC(C(=O)O)CC(=O)N2C)cc1` (stereo unspecified), the inhibition is 0.68% (inactive).

`COc1cccc(NC(=O)CN(C)C(=O)c2cccc(S(=O)(=O)N3CCN(c4ccccc4)CC3)c2)c1`: the inhibition was -6.1% (inactive).

Regarding `O=C(COc1ccc(S(=O)(=O)N2CCCCC2)cc1)NCC1CCCO1` (stereo unspecified), the inhibition is -5.9% (inactive).

On to `Cc1nnc(NCCc2ccccc2)c2ccccc12`, for which the inhibition is -6.68% (inactive).

Usually inhibition stands for the relative decrease from the control value, in per cent.
